An excerpt weighted towards active compounds, which were near 12% of everything screened.
JMJD2A Tudor inh: inhibitors of human JMJD2A Tudor domain; AlphaScreen JMJD2A-Tudor / H3K4me3 peptide binding; actives 4.4% (n = 390,000); Potency, µM (top dose mostly 114 µM), for the others: top-dose activity change, negative = inhibition, usual class: inhibitors; AID 504339; also: % is scaled to controls: 0 for no effect and ±100 for the full control effect; nearly all actives have a fitted effect of over 50% in size
BAZ2B block: blocks human BAZ2B; Q9UIF8; AlphaScreen BAZ2B-H3K14Ac peptide displacement; Potency, µM (doses to about 114 µM), for inactives: at the highest dose activity change, negative = inhibition, actives largely listed as inhibitors; actives 4.4% (n = 360,000); AID 504333; also: % is scaled to controls: 0 for no effect and ±100 for the full control effect; nearly all actives have a fitted effect of over 60% in size
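BAZ2B (50 nM) with biotin-H3(5-23)K14Ac peptide (50 nM) in PBS pH 7.4, 0.01% Tween-20, preformed 30 min, then compound 30 min at room temperature; top concentration 110uM. AlphaScreen streptavidin donor/nickel chelate acceptor beads (10 ug/mL final), 20 min dark, signal read.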
Sfp PPTase inh: Sfp phosphopantetheinyl transferase inhibition; Q9F4F7; actives 3.5% (n = 310,000); Potency, µM, without a hit: largest response in the series, negative = inhibition, actives largely listed as inhibitors; Biochemical Sfp PPTase activity, qHTS;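 also: the enzyme is Sfp with the accession as filed and its product quenches rhodamine fluorescence; 0% = enzyme reaction without inhibitor and -100% = no enzyme wells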
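Sfp 15 nM + cpd, 15 min RT; start w/ rhodamine-CoA 5 uM, BHQ-2-YbbR 12.5 uM (final); 50 mM Hepes pH 7.6, 10 mM MgCl2, 0.01% NP-40, 0.01% BSA; read 525/598 nm at 0 and 30 min.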
PLK1 PBD block: blocks phosphopeptide binding to human PLK1 polo-box domain; P53350; Plk1 PBD binding of FITC phosphopeptide, fluorescence polarization; Potency, µM, inactives show max response, negative = inhibition, hits mostly inhibitors; actives 2.8% (n = 360,000); also: series mostly up to about 57 µM; % is scaled to controls: 0 for no effect and ±100 for the full control effect; nearly all actives have a fitted effect of over 65% in size
G9a block: blocks human histone lysine methyltransferase G9a. AID 504332. actives 8.8% (n = 350,000). Potency, µM (top dose mostly 102 µM), without a hit: at the highest dose activity, negative = inhibition, usual class: inhibitors. G9a H3K9 monomethylation, AlphaScreen, 2 h; also: % is scaled to controls: 0 for no effect and ±100 for the full control effect; nearly all actives have a fitted effect of over 75% in size
Target sequence (Q96KQ7 913-1193 limits assumed): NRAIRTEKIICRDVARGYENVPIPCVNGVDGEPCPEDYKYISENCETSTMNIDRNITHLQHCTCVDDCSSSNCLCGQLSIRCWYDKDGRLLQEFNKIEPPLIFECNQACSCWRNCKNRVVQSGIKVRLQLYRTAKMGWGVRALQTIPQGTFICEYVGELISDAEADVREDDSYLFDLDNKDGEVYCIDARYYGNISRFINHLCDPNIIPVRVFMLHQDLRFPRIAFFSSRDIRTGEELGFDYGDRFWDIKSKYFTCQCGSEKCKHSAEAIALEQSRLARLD
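Quantitative HTS format: methyltransferase activity on a biotin-tagged H3K9 peptide is measured by AlphaScreen, using a rabbit anti-monomethyl-H3K9 antibody with streptavidin donor and anti-IgG acceptor beads. Final levels are 20 nM enzyme, 500 nM peptide, 20 uM SAM; 2 h RT.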
HP1b chromo inh: blocks HP1-beta chromodomain binding to methylated histone tails | P83916 | Potency, µM (highest dose often 114 µM), without a hit: at the highest dose activity change, negative = inhibition, usual class: inhibitors | actives 0.56% (n = 390,000) | AlphaScreen HP1-beta / biotin-H3K9me3 peptide binding; also: nearly all actives have a fitted effect of over 70% in size
Target sequence (P83916 whole entry, looked up): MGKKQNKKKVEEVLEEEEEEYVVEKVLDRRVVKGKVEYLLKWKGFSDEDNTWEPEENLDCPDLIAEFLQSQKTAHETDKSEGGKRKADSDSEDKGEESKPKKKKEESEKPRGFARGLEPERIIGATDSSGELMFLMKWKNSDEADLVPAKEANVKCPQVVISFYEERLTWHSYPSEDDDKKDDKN
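Compound inhibition of the preformed complex between 50 nM HP1-beta and 50 nM biotinylated H3K9me3 peptide was read by AlphaScreen. Buffer was PBS pH 7.4 with 0.01% Tween-20. Incubations ran 30 min at room temperature, with 10 ug/mL donor/acceptor beads.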
* hit, by the source's call; ? = inconclusive; . = no result given; [ ] = dose if it differs, or a comment. Calls follow the shape of the dose curve; as a rule, active = well fitted curve in the direction sought with a large enough effect; inconclusive = small, poorly fitted or top-dose-only effect, or another doubt; inactive = no such curve, though single readings can be large; an effect the other way counts as inactive or inconclusive. Potency is read from the fitted curve at half-maximal effect.

SMILES	JMJD2A Tudor inh	BAZ2B block	Sfp PPTase inh	PLK1 PBD block	G9a block	HP1b chromo inh
C=C(C)C1CC=C(C(=O)O)CC1 (stereo not given)	.	.	10%	.	-16%[59 µM]	.
CCOC(=O)c1ccc2c(c1)nc(SCC(=O)N1CCCCC1)n2CC	-9%	-1%	10%	1%	-30%	20%
COc1cc(C(CCN2CCOCC2)c2c(OC)cc(OC)c3c(-c4ccccc4)cc(=O)oc23)cc(OC)c1OC (stereo not given)	79µM*	.	?	3%	?	-20%
COc1ccccc1NS(=O)(=O)c1cc(NC(=O)COc2ccccc2F)ccc1N1CCOCC1	-19%	.	.	24µM*	.	18µM*
CCOC(=O)C1CCCN(Cc2cc(=O)oc3cc(C)c(C)cc23)C1 (stereo not given)	8%	1%	6%	-5%	?	42%
COc1ccc(S(=O)(=O)N2CCC(C(=O)NC(c3nc4ccccc4[nH]3)C(C)C)CC2)cc1 (stereo not given)	-15%	13%	.	-1%	-10%[12.7 µM]	26%
[N-]=[N+]=NCC1OC(n2cnc3c(=O)[nH]c(N)nc32)C(O)C1O (stereo not given)	.	.	6%	.	.	.
CCCCN(CCCNC(=O)c1cc(Nc2ccc(OC)c(OC)c2)nc2ccccc12)Cc1ccccc1	28µM*	.	.	.	11µM*	?
CC(C)CNS(=O)(=O)c1ccc(CCC(=O)NCCC2=CCCCC2)cc1	-25%	-21%	25%	-13%	18%	29%
COC(=O)c1c(NC(=O)Cc2cccs2)sc2c1CCC(C)C2 (stereo not given)	-11%	-5%	20µM*	21µM*	?	-11%
O=C(O)c1ccc(N2CCN(C(c3ccccc3)c3ccccc3)CC2)c([N+](=O)[O-])c1	?	?	5%	?	32µM*	-10%
Cc1cccc(N(C)C(=O)C2CCCN2S(=O)(=O)c2cccc3nsnc23)c1 (stereo not given)	-28%	-2%	14%	-7%	.	15%
COc1cc2c(cc1OC)CN(Cc1cc(=O)oc3cc(C)c(C)cc13)CC2	-22%	-9%	-9%	-3%	7.9µM*	35%
CN(C)CC(=O)Nc1ccc(S(N)(=O)=O)cc1	14µM*	-2%	4%	-5%	24%	-4%
CC1(C)O[C@H]2O[C@@H]([C@H](O)CON3C(=O)c4ccccc4C3=O)[C@H](O)[C@H]2O1	.	.	21%	.	.	.
COc1ccccc1Nc1nc(-c2sc(NC(=O)c3ccc([N+](=O)[O-])cc3)nc2C)cs1	.	?	-9%	.	45µM*	.
O=C(Nc1cccnc1Cl)c1cc(-c2ccc(Br)cc2)on1	-15%	-19%	12%	-13%	13%	33%
CC(=O)c1c(N2CCOCC2)nc(=O)n(-c2ccccc2)c1C	-29%	1%	-26%	-3%	45µM*	13%
C/C(CCN1CCCCc2nc(C)c(C)cc21)=N\OC[C@@H](C)[C@H](OCc1ccccc1)C(C)C	.	.	18%	.	.	.
O=C(O)c1ccc(S(=O)(=O)N2CCCC2)cc1	4%	-7%	4%	-6%	-2%	49%
Cc1ccc(C(C(=O)NC(C)(C)C)N(Cc2ccccc2)C(=O)c2snc(C(N)=O)c2N)o1 (stereo not given)	-18%	.	-2%	-1%	-3%	11%
O=C(O)c1cn2c3c(ccc(Cl)c3c1=O)OCC2	?	-13%	3%	?	?	16%
O=C(Nc1ccccc1F)C(Cc1ccccc1)n1cccc1 (stereo not given)	-21%	-35%	.	.	1%[59 µM]	14%
CC(=O)CC1(O)C(=O)N(Cc2ccccc2)c2ccccc21 (stereo not given)	-32%[57.1 µM]	5%	10%	27µM*	12%	?
CN1CCN(c2ccc(S(=O)(=O)N3CCCCC3)cc2NC(=O)CSCc2ccccc2)CC1	-24%	-25%	-7%	-9%	.	21%
SMILES	JMJD2A Tudor inh	BAZ2B block	Sfp PPTase inh	PLK1 PBD block	G9a block	HP1b chromo inh
CC(C)C(NC(=O)OCc1ccccc1)C(=O)OCC(=O)NCc1ccco1 (stereo not given)	56µM*	50µM*	56µM*	-15%	-21%[59 µM]	-16%
CCC1CN(C(=O)N2CCC(C(=O)Nc3ccccc3OC)CC2)c2ccccc2O1 (stereo not given)	?	-28%	17%	27µM*	18%	-2%
CCOC(=O)CNC(=O)CSc1nnc(NC(=O)c2ccc(C)cc2)s1	-14%	.	15%	-9%	-44%	18%
CCOC(=O)c1c(-c2ccc(C)o2)csc1NC(=O)CN1CCOCC1	?	?	45µM*	-10%	50µM*	-7%
CCc1nnc(NS(=O)(=O)c2ccc(NC(=O)Nc3ccc(OC)cc3)cc2)s1	-14%	-9%	12%	-6%	.	16%
COc1cccc(CNC(=O)[C@H](C)NC(=O)C2CCN(S(=O)(=O)c3ccccc3)CC2)c1	?	-6%	9%	27µM*	-5%	7%
COc1ccc(N(CC(=O)N2CCOCC2)S(C)(=O)=O)cc1Cl	11%[57.1 µM]	-8%	18%	-7%	31%	51%
COC(=O)[C@@H]1C[C@@]2(O)[C@H](O)[C@H](O)[C@H](O)C[C@H]2N1Cc1c(F)cccc1Cl	.	.	10%	.	.	.
CCCn1c2ccccc2c2cn[nH]c(=O)c21	-11%	-2%	7%	-5%	4%	-5%
Cc1cc(C)cc(OCC(=O)OCC(=O)N(CC(C)C)c2c(N)n(Cc3ccccc3)c(=O)[nH]c2=O)c1	-20%	13%	.	-4%	50µM*	7%
CCN1CCN(CC(O)COc2cccc(OC)c2)CC1 (stereo not given)	-29%	-4%	11%	1%	56µM*	25%
O=C(NCc1ccccc1F)C(=O)NCC(c1ccco1)S(=O)(=O)c1ccccc1 (stereo not given)	-9%	-5%	.	.	-10%[59 µM]	24%
CCN(CC(=O)NCc1cccs1)C(=O)c1ccc(Cl)c(Cl)c1	-15%	.	.	-4%	.	18%
O=C1/C(=C\c2ccco2)SC(=S)N1C1CCS(=O)(=O)C1 (stereo not given)	56µM*	40µM*	32µM*	-22%	.	?
Cc1c(NC(=O)COC(=O)CCC(=O)c2ccc(Cl)cc2)c(=O)n(-c2ccccc2)n1C	-25%[11.4 µM]	-8%	5%	17µM*	2%	-16%
COC(=O)c1ccc(/C=N/N2CCN(Cc3ccccc3)CC2)cc1	-20%	-8%	?	-4%	?	12%
COc1cc(/C=C/C(=O)OCC(=O)Nc2oc(C)c3c(C)n[nH]c(=O)c23)ccc1OC(F)F	-7%	0%	.	-16%	14µM*	58%
CCCCCCCC1(C)NC(=O)NC1=O (stereo not given)	-10%	3%	8%	-10%	.	11%
COc1ccc(NC(=O)C(C)(C)Oc2ccc(Cl)cc2)cn1	-2%	-2%	.	0%	-8%[2.33 µM]	29%
CCOC(=O)C1=C[C@@H](c2ccccc2)N(S(=O)(=O)c2ccc(C)cc2)[C@H]1c1ccc(OC)cc1	.	.	.	-2%	.	.
CCN(CC)C(=O)CC(c1cc(OC)c(OC)c(OC)c1)c1c(OC)cc(OC)c2c(-c3ccccc3)cc(=O)oc12 (stereo not given)	56µM*	50µM*	-7%	?	?	0%
